Records with an inconclusive call do not appear. Entries that show only a call come without a potency. Active and inactive are the calls of the source. Calls come from the whole dose curve; as a rule, active = well fitted inhibition curve with a large enough effect; inconclusive = small, poorly fitted or top-dose-only effect; inactive = no such curve, though single readings can be large or run the other way.
Potency is the fitted concentration of half-maximal effect.

Chain of Rap guanine nucleotide exchange factor 3 (Homo sapiens) (O95398 whole entry, looked up): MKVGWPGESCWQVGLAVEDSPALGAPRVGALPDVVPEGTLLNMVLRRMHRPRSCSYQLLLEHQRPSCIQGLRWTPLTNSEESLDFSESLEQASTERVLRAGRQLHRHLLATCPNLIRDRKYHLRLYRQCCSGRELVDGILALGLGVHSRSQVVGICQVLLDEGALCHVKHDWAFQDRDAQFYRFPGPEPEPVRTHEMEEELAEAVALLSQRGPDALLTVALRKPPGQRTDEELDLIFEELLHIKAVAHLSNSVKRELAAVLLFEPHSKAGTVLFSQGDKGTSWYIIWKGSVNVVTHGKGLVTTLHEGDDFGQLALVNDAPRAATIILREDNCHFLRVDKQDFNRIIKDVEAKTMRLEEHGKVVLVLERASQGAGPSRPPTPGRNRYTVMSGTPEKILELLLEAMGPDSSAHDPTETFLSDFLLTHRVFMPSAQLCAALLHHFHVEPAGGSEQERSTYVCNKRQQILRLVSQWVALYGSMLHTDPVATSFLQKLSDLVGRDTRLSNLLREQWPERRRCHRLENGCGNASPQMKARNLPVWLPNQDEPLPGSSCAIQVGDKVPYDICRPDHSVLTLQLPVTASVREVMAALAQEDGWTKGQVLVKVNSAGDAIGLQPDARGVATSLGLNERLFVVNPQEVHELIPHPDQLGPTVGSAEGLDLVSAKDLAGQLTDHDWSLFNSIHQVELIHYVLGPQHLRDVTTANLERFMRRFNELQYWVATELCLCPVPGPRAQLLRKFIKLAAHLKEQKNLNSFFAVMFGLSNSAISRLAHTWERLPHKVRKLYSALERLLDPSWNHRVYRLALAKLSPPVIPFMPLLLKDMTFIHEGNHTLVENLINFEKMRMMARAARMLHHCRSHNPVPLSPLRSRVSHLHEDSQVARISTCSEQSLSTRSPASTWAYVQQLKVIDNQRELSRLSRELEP

This experiment has as its target Rap guanine nucleotide exchange factor 3 (Homo sapiens) (UniProt O95398). The experiment in a line: Confirmatory qHTS for antagonist of cAMP-regulated guanine nucleotide exchange factor 3 (EPAC1) (AID 1645880). Note: nearly all actives have a fitted effect of over 55% in size. The following applies: EPAC1 Rap1B-BODIPY-GDP exchange, fluorescence; series mostly up to 115 µM. The text has this:
Assay Provider (PI): Xiaodong Cheng Ph.D. The University of Texas Medical Branch, […], TX MLPCN Grant: NS066510 In multi-cellular eukaryotic organisms, the effects of cAMP are transduced by two ubiquitously-expressed intracellular cAMP receptors, the classic protein kinase A/cAMP-dependent protein kinase (PKA/cAPK) and the more recently discovered exchange protein directly activated by cAMP/cAMP-regulated guanine nucleotide exchange factor (EPAC/cAMP-GEF). Both PKA and EPAC are ubiquitously expressed in all tissues, and an increase in intracellular cAMP levels will lead to the activation of both PKA and EPAC. Therefore, careful dissections of the individual role and relative contribution of EPAC and PKA within the overall cAMP signaling in various model systems are critical for further elucidating the mechanism of cAMP signaling. To date no EPAC-specific antagonists and agonist, as well as isoform-specific agonists have been reported, and developing EPAC-specific pharmacological probes to determine the physiological functions that EPAC play in the overall cAMP-mediated signaling remains a major challenge within the research field. Furthermore, identified regulators of EPAC may lead to new mechanism-based therapeutic strategies specifically targeting the EPAC / cAMP-signaling components as EPAC has been implicated to play important roles in major human pathological conditions such as diabetes, heart disease, and cancer. This qHTS will be used to screen the Molecular Libraries Small Molecule Repository (MLSMR) as a concentration-titration series using the NCGC unique quantitative screening (qHTS) platform to find activators for EPAC1. In addition, this assay will also be used as a counterscreen for the EPAC2 qHTS. This fluorescent based assay is developed and validated for EPAC1 that measures exchange using EPAC effector Rap1 complex with BODIPY-GDP, a GDP analog with a tethered fluorophores. Activators are identified by monitoring the change in fluorescence signal as the exchanged free BODIPY-GDP has a reduced fluorescence compared to Rap1-bound BODIPY-GDP. Increase in signal (activation) is the desired outcome for the EPAC1 agonist while no activity in this assay is desired for the EPAC2 agonist counterscreen. Reference: [1] de Rooij, J., Zwartkruis, F. J., Verheijen, M. H., Cool, R. H., Nijman, S. M., Wittinghofer, A., and Bos, J.L. (1998) Nature 396, 474-477. Kawasaki, H., Springett, G. M., Mochizuki, N., Toki, S., Nakaya, M., Matsuda, M., Housman, D. E., and Graybiel, A. M. (1998) Science 282, 2275-2279.
Briefly, three uL of reagents (100 nM EPAC1, 250 nM RAP1B-BODIPY-GDP, 50 uM GDP) were dispensed into a 1536-well Greiner black solid-bottom medium binding assay plate. Controls and test compounds (23 nL) were transferred to the plate via a Kalypsys pin tool equipped with a 1536-pin array. The plates were centrifuged at 1,000 rpm for 15 seconds followed by 5 minute incubation at room temperature. The assay plates were read at 5 minute intervals for 30 minutes in the ViewLux plate reader using 480nm excitation and 540nm emission filters. The results were normalized to the […] positive control ATA and DMSO.
(In qHTS, concentration-response curves come from the screen itself.)
With `O=C(Nc1ccc(F)cc1F)C1CCN(c2ncccn2)CC1`, the Potency entry was “inactive”.

Consider `CC(C)C1CC2=C(C(=O)OC(C)(C)O2)C(c2ccc(F)cc2)O1` (stereo not given), for which the Potency result was “inactive”.

With `Cc1cccc(C)c1OCC(=O)N(Cc1ccco1)Cc1ccco1`, the Potency entry was “inactive”.

As to `CCc1ccccc1Oc1nc(NC(C)C)nc2ccsc12`, the Potency result is “inactive”.

Take `CCCn1c(CN2CCN(C(=O)c3ccco3)CC2)nc2c1c(=O)n(C)c(=O)n2C`: the Potency entry is “inactive”.

For `COc1ccc(/C=C2\SC(=S)N(NS(=O)(=O)c3ccc(C)cc3)C2=O)c(OC)c1`, the Potency is 14.1 µM (active).

On to `CC(=O)Nc1ccc(SC[C@H](C)CN2CC[C@H](C(C)(C)C)CCC2=O)cc1`, for which the Potency result was “inactive”.

Turning to `Brc1ccc(-c2csc(-c3c[nH]c4ccccc34)n2)cc1`, the Potency entry is “inactive”.

With `CO/N=C(/COc1ccc(F)cc1)c1ccc(OC)cc1`, the Potency result was “inactive”.

Turning to `Cc1ccc(S(=O)(=O)Nc2cccc(C(=O)NCC(c3ccco3)N3CCCCC3)c2)cc1F` (stereo not given), the Potency entry is “inactive”.

With `COc1cc(C)ccc1S(=O)(=O)N1CCCCCC1`, the Potency result is “inactive”.

`Cc1cccc(CC2C(=O)Nc3ccccc32)c1` (stereo not given): the Potency entry is “inactive”.

Take `CC(C)Cc1csc(NC(=O)c2ccc(Cl)cc2)c1C(=O)O`: the Potency entry is “inactive”.

Turning to `CSc1ccccc1NC(=O)COc1ccccc1C`, the Potency result is “inactive”.

With `COc1ccc(-c2cc(OC(=O)c3ccc(Cl)cc3)c3c(C)oc(C)c3c(=O)c2)cc1`, the Potency was 75.7 µM (active).

As for `Cc1ccc(Cl)c2sc(N3CCN(C(=O)c4ccco4)CC3)nc12`, the Potency entry is “inactive”.

Regarding `Cc1c(C(=O)OCC(=O)N2CCCC2=O)oc2ccccc12`, the Potency entry was “inactive”.

As to `CC1C/C(=C/c2cccn2C)C(=O)/C(=C/c2cccn2C)C1` (stereo not given), the Potency is 16.9 µM (active).

In the case of `CCC(Oc1ccccc1)C(=O)Nc1cc(Cl)ccc1-n1cncn1` (stereo not given), the Potency result is “inactive”.

For `Cc1onc(-c2ccccc2)c1C(=O)c1c[nH]c(C(=O)NCCCN2CCOCC2)c1`, the Potency result is “inactive”.

Consider `COc1ccc(C(=O)COC(=O)CCN2C(=O)C3CC=CCC3C2=O)c(OC)c1` (stereo not given), for which the Potency entry is “inactive”.

On to `CCCCC1=CC2=CC(=O)C(C)(OC(=O)C3CCCC3)C(=O)C2=CO1` (stereo not given), for which the Potency was 39.8 µM (active).

Regarding `COc1ccc(S(=O)(=O)Nc2ccc(OCC(=O)O)cc2)c2ccccc12`, the Potency entry was “inactive”.

Turning to `Cc1onc(-c2c(F)cccc2Cl)c1C(=O)Oc1ccccc1`, the Potency result was “inactive”.

With `O=S(c1ccc2ccccc2c1)c1cnns1` (stereo not given), the Potency result is “inactive”.

Consider `CCOCCCn1c(SCC(=O)Nc2cccc(OC)c2)nc2ccccc2c1=O`, for which the Potency result is “inactive”.

`CC(Oc1ccccc1)C(=O)Nc1nnc(S(=O)(=O)N2CCCCC2)s1` (stereo not given): the Potency entry is “inactive”.

Turning to `CC(C)(C)c1ccc(-c2nc(SCCCOc3ccccc3)n3[nH]c(=O)cc3n2)cc1`, the Potency is 60.1 µM (active).

`COc1ccccc1N1CC(C(=O)Nc2cc(C(F)(F)F)ccc2N2CCCC2)CC1=O` (stereo not given): the Potency entry was “inactive”.

For `CCc1ccc(S(=O)(=O)Nc2cc3c(cc2C)n(C)c(=O)n3C)cc1`, the Potency result is “inactive”.

For `CC1(C(=O)O)CCC2(C)CCC3(C)C(=CC(=O)C4C5(C)CCC(=O)C(C)(C)C5CCC43C)C2C1` (stereo not given), the Potency result was “inactive”.

`CC1CC(C)CN(c2nc3c(c(=O)n(C)c(=O)n3C)n2CCSc2ncccn2)C1` (stereo not given): the Potency entry was “inactive”.

As for `N#CC1(NC(=O)COC(=O)c2nc(Cl)c(Cl)c(N)c2Cl)CCCCC1`, the Potency entry is “inactive”.

As for `COc1ccc(OCC(=O)Nc2ccccc2N2CCCCC2)cc1`, the Potency result is “inactive”.

Turning to `CN(Cc1ccccc1)S(=O)(=O)c1ccc(Cl)c(C(=O)NCc2ccncc2)c1`, the Potency result was “inactive”.

For `CC1CC(C)CN(C(=O)COC(=O)CNC(=O)C23CC4CC(CC(C4)C2)C3)C1` (stereo not given), the Potency result is “inactive”.

With `COc1cc2c3nnc(-c4ccccc4)c-3cn(Cc3ccc(F)cc3)c2cc1OC`, the Potency entry was “inactive”.

`Cc1[nH]n(-c2ccccc2)c(=O)c1C(c1cccc([N+](=O)[O-])c1O)c1c(C)[nH]n(-c2ccccc2)c1=O`: the Potency is 44.7 µM (active).

For the molecule `COc1ccc(CNc2cccnc2)c(OC)c1OC`, the Potency entry was “inactive”.

In the case of `Cc1ccc(C(=O)Nc2sc(C)c(C)c2C(=O)c2ccccc2)cc1`, the Potency entry is “inactive”.

The values are drawn from PubChem BioAssay (NCATS).
